Screening results (PubChem BioAssay)
Sm TGR block – qHTS Assay for the Inhibitors of Schistosoma Mansoni Peroxiredoxins; Schistosoma mansoni thioredoxin glutathione reductase (TGR), Q962Y6; purified TGR, DTNB reduction, TNB absorbance 405 nm; Potency, µM (titrated, usually from 114 µM), for inactives: at the highest dose activity change, negative = inhibition, actives largely listed as inhibitors; 360,000 compounds, 3% hits; further: potency means the concentration at half of the fitted maximal effect; on the % scale 0 is the no-effect control and ±100 the full control effect; nearly all actives have a fitted effect of over 60% in size
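TGR 20 nM + NADPH 100 uM (dispensed conc.), cpd preinc 15 min RT; start with NADPH (500 uM addition) then DTNB (15 mM addition). Kinetic TNB absorbance, 405 nm filter. Four-parameter Hill fit across titration.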
HCMV inh – qHTS Assay for inhibitors of the human cytomegalovirus (HCMV) | HFF cells, HCMV-luciferase reporter, 72 h; hits give low values | activity change, negative = inhibition, % at 57.5 µM | 410,000 compounds, 4.5% hits; in the data active means activity change below about -60%; inconclusive means no clear call, values can overlap the other calls; inactive means above about -39%; further: on the % scale 0 is the no-effect control and ±100 the full control effect
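Luciferase read-out from HCMV-luciferase-infected HFFs (MOI 1 PFU/cell) 72 h post infection at 37C; compounds added after 16 h cell attachment; activity normalized between buffer-only basal and Salinomycin (10uM) inhibitor controls.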
HCV inh – qHTS Assay for Inhibitors of Hepatitis C Virus (HCV); Huh7.5.1 HCVcc-Cre infection, luciferase reporter, 44 h; Potency, µM (series often up to 41.8 µM), inactives show at the highest dose activity change, negative = inhibition, actives largely listed as inhibitors; 340,000 compounds, 3.4% hits; further: potency means the concentration at half of the fitted maximal effect; on the % scale 0 is the no-effect control and ±100 the full control effect
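Compounds are dispensed onto cells plated 4 h earlier at 1,000 per well, with HCVcc-Cre virus (about 0.5 moi) added next. Following 44 h of culture, luminescent signal is measured for 15 sec after 15 min with substrate at room temperature.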
Pf growth 48h – Primary qHTS for delayed death inhibitors of the malarial parasite plastid, 48 hour incubation. P. falciparum luciferase growth in erythrocytes, 48 h. Potency, µM (series often up to 28.7 µM), for inactives: at the top dose activity change, negative = inhibition, hits mostly inhibitors. 310,000 compounds, 5.9% hits. AID 504832, 2011; further: potency means the concentration at half of the fitted maximal effect; on the % scale 0 is the no-effect control and ±100 the full control effect
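Luciferase-expressing parasites in RBCs, 2% Hct / 0.1% parasitemia final; RPMI 1640 + 0.5% Albumax; 37 C, 5% CO2, one generation; luminescence read-out, lower signal = inhibition.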
SARS PLP yeast – qHTS of Yeast-based Assay for SARS-CoV PLP | S. cerevisiae expressing SARS-CoV PLpro, growth rescue | Potency, µM (highest dose often 32.9 µM), inactives show at the top dose activity, positive = growth rescue, hits mostly activators | 330,000 compounds, 0.19% hits | AID 485353, 2010; calls by dose curve; further: potency means the concentration at half of the fitted maximal effect; 0% is about no effect; nearly all actives have a fitted effect of over 55% in size
Pf growth 96h – Primary qHTS for delayed death inhibitors of the malarial parasite plastid, 96 hour incubation; Potency, µM (top dose mostly 28.7 µM), without a hit: at the highest dose activity change, negative = inhibition, actives largely listed as inhibitors; P. falciparum luciferase reporter growth, 96 h; AID 504834, 2011; 320,000 compounds, 6.9% hits; further: potency means the concentration at half of the fitted maximal effect; on the % scale 0 is the no-effect control and ±100 the full control effect
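Two parasite generations (96 h, 37 C, 5% CO2) of compound exposure in infected erythrocytes (0.05% parasitemia, 2% hematocrit). Luciferase-reporter P. falciparum; decreased luminescence indicates inhibited growth, aimed at apicoplast-acting delayed death.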
The depositor's hits bear a star; ? = inconclusive; . = no result given; ! = a repeat was not active; [ ] = remark or other dose. A selection: hits, their analogues and other compounds. The true share with any hit is near 15%. Unless noted, the call rests on the fitted dose curve; in most records, active means well fitted curve in the direction sought with a large enough effect; inconclusive means small, poorly fitted or top-dose-only effect, or another doubt; inactive means no such curve, though single readings can be large; an effect the other way counts as inactive or inconclusive.

SMILES | Sm TGR block | HCMV inh | HCV inh | Pf growth 48h | SARS PLP yeast | Pf growth 96h
CCN(CC)C(=O)C1CCCN(C(=O)Nc2ccc3nsnc3c2)C1 (stereo not given) | 4% | 0 | 32µM* | . | 3% | ?
COCCCNC(=O)c1ccc(S(=O)(=O)c2ccc(Cl)cc2)c(NC(C)=O)c1 | 9% | -18 | 3% | -1%[0.00184 µM] | 1% | -8%
N=C1/C(=C/c2coc3ccccc3c2=O)C(=O)N=C2SC(c3ccco3)=NN12 | 10µM* | . | -11% | 0% | 1% | 23%
O=C(COC(=O)c1cc(S(=O)(=O)N2CCOCC2)ccc1F)NCc1ccc2c(c1)OCO2 | . | -13 | 8% | . | 1% | .
O=C(C[n+]1cccc(CNC(=O)c2ccc(OC(F)F)cc2)c1)c1ccccc1 | 0% | -27 | -4% | -6% | 1% | ?
CC(=O)c1cccc(-n2c(CCC(=O)O)ccc2-c2ccccc2)c1 | 18µM* | -8 | 16% | -12% | -1% | 3%
Oc1ccc(CNc2ccccc2F)c2cccnc12 | 0.11µM* | -89* | 11µM* | 1.5µM* | ? | 4.1µM*!
COc1cccc(CCNC(=O)CC2C(=O)NCCN2CC(C)(C)C)c1 (stereo not given) | ? | -24 | 4% | 13% | 1% | 15µM*
CCCCNC(=O)c1onc(CS(=O)(=O)c2ccccn2)c1C(=O)NCCCC | -3% | 1 | 0% | ? | 5% | 15µM*
CCOC(=O)C1CCN(C(=O)COc2ccc(S(=O)(=O)N3CCCC3)cc2C)CC1 | 27% | -16 | -26% | -21% | 1% | 3.3µM*
COc1ccc(C2/C(=C(/O)c3ccc(F)cc3)C(=O)C(=O)N2CCCN(C)C)cc1 (stereo not given) | . | -83* | -16% | . | . | .
CCN(CC)C(=O)c1c(NC(=O)c2ccccc2)sc(C)c1C | -22% | -9 | 7% | . | 1% | 24%
CC(OC(=O)c1ccc(NC(=O)CC#N)cc1)C(=O)NC(c1ccccc1)c1ccccc1 (stereo not given) | . | -30 | 8% | . | -1% | .
COCCN(C(=O)CSc1nc2ccccc2c(=O)n1C(C)COC)c1c(N)n(Cc2ccccc2)c(=O)[nH]c1=O (stereo not given) | -1% | ? | 12% | ? | -1% | -51%
O=C(COc1ccc([N+](=O)[O-])cc1)Nc1ccc2[nH]c(=O)[nH]c2c1 | 6% | -3 | 8% | 5% | . | -27%
CCOc1cc(CNC(C)(C)CO)cc(Br)c1OCc1ccc(Cl)cc1Cl | 16% | 4 | 2.8µM* | ? | -7% | 9.3µM*
COCCNC(=O)C1CCCN(C(=O)c2cc(C)nn2C(C)(C)C)CC1 (stereo not given) | . | -60* | . | . | . | .
CCc1[nH]nc2c1C(Cc1ccccc1)C(C#N)=C(N)O2 (stereo not given) | ? | 40 | 0% | . | -1% | -13%
CCCN(CCC)CC(O)Cn1cc(/C=C/C(=O)c2cccs2)c2ccccc21 (stereo not given) | -14% | -35 | ? | 7.4µM* | -8% | 2%
COc1ccc(Nc2cc(C)c3cc(NC(=O)c4cc(OC)cc(OC)c4)ccc3n2)cc1 | 1% | -77* | . | . | . | .
CN1CCC(OC(=O)COc2ccc(C(C)(C)C)cc2)CC1 | 0% | -9 | 24% | 11% | 5% | 22%
O=C(Nc1cccnc1)Nc1ccc(Br)cc1Cl | 0% | 4 | 11µM* | ? | -9% | .
CCCCCCCCCCn1ccc(=N)cc1 | 11% | -100* | 22µM* | 0.21µM* | -4% | ?
COc1ccc(C(c2c(O)cc(C)n(Cc3ccco3)c2=O)N2CCCCC2)cc1OC (stereo not given) | 7.9µM* | 17 | . | . | . | .
O=C(Nc1nc(-c2ccc(F)cc2)cs1)c1ccc(N2C(=O)CCC2=O)cc1 | -12% | -10 | ? | 32% | 23% | 16%
SMILES | Sm TGR block | HCMV inh | HCV inh | Pf growth 48h | SARS PLP yeast | Pf growth 96h
CC(=O)c1cc2cccc(OC3(C)CCN(Cc4ccc(-c5ccccn5)cc4)C3)c2o1 (stereo not given) | . | 0 | . | . | . | .
COCCn1c(SCC(=O)Nc2cc(C)on2)nc2c(c1=O)SC(C)C2 (stereo not given) | 0% | 13 | -8% | -25% | 0% | -11%
CC(=O)N1CCc2cc(S(=O)(=O)NCC(=O)NCc3ccccc3Cl)ccc21 | -3% | -12 | 6% | -14% | -2% | 9.3µM*
COc1ccc(NC(=O)CSc2nc3c(cc2C#N)CN(C)CC3)cc1 | 79µM* | -14 | -25% | -1% | . | 16%
CCCCC(CCc1ccccn1)C(=O)c1ccccc1 (stereo not given) | . | -11 | 14% | . | . | .
COC(=O)[C@@]12CCCCN1[C@H](c1ccc(-c3ccc(OC)cc3)c(OC)c1)[C@@H]1C(=O)N(C)C(=O)[C@@H]12 | ? | 36 | ? | 9.3µM* | -5% | 7.4µM*
CN(c1ccc(C(=O)NCCSCc2ccc(Cl)cc2)cc1)S(=O)(=O)c1ccccc1 | -5% | -36 | ? | 4% | -18% | ?
CCCN[C@@H](C)C(=O)Nc1c(C)csc1C(=O)OC | . | . | . | -11%[12.8 µM] | . | 9%[12.8 µM]
COC(=O)c1[nH]c(C)c(/C(O)=C2\C(=O)C(=O)N(CCN(C)C)C2c2ccc(C)o2)c1C (stereo not given) | 32µM* | 30 | 4% | 13% | 4% | 10%
CCSc1nc2c([nH]c3ccccc32)c(=O)n1CC | 5% | 26 | . | . | . | .
O=C(Nc1ncccn1)c1ccc([N+](=O)[O-])o1 | ? | 15 | ? | 8.3µM* | 0% | 64%
CC(C)(C)OC(=O)C[C@H]1C/C=C\C[C@@H](CC(=O)N(CCO)Cc2ccccc2)C(=O)N2CCC[C@H]2COC1=O | . | 4 | 14% | . | -1% | .
Cc1ccccc1CNC(=O)CN1C(=O)C2CCCCN2c2ccc(C(=O)N3CCCC3)cc21 (stereo not given) | -17% | -21 | . | . | . | .
CCOC(=O)N=S(N)(=O)c1ccccc1 (stereo not given) | -6% | -7 | 10% | 3% | . | 10µM*
Cc1ccccc1N=C1Nc2ccccc2N[C@]12C[C@H]1CCC(=O)N3CC[C@@H](C2)[C@@H]13 | . | 3 | 19% | . | . | .
Cc1ccc(Cl)cc1N1CCN(C(=O)COc2ccc(S(=O)(=O)NC(C)C)cc2)CC1 | 0% | -89* | 10µM* | . | -3% | ?
CCOC(=O)CCCNC(=O)CSc1nnc(-c2ccccc2)c(-c2ccccc2)n1 | -5% | -2 | -23% | -1% | -3% | ?
O=c1oc2ccccc2cc1-c1ccccc1 | 30% | -7 | 1% | 49% | -1% | -6%
